HPGD inh – qHTS Assay for Inhibitors of HPGD (15-Hydroxyprostaglandin Dehydrogenase); Potency, µM, actives largely listed as inhibitors; 150,000 tested, 4.3% active; purified HPGD, NADH fluorescence kinetic, PGE2 substrate; active = well fitted inhibition curve with a large enough effect, not every such curve was filed as active; inconclusive = small, poorly fitted or top-dose-only effect, or another doubt; inactive = no such curve, though single readings can be large or run the other way
Target sequence (P15428 whole entry, looked up): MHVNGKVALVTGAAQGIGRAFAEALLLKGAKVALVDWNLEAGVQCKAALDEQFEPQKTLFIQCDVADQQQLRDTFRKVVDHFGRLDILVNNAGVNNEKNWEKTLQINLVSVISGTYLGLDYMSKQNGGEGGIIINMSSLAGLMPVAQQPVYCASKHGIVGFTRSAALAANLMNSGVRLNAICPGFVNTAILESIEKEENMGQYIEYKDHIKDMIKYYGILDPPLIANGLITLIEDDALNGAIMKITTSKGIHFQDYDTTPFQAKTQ
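20 nM HPGD preincubated 15 min at room temperature with compound in 50 mM Tris-HCl pH 8, 0.01% Tween 20. Started with 1 mM NAD+ and 30 uM prostaglandin E2; NADH fluorescence (360/450 nm) read 5 times over 30-s intervals, last minus first.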
Tau fibril FP – qHTS for Inhibitors of Tau Fibril Formation, Fluorescence Polarization | Microtubule-associated protein tau (Homo sapiens), P10636 | K18 P301L tau heparin fibrillization, Alexa594 FP, 6 h | Potency, µM (doses to about 57.7 µM), usual class: inhibitors | 280,000 tested, 0.39% active | AID 1468, 2008; note: nearly all actives have a fitted effect of over 55% in size
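Steps: dispense K18 P301L tau (15 uM plus 0.24 uM Alexa 594 tracer, final) in pH 7 sodium acetate; add compound; add heparin (20 uM final); incubate 6 hr, 37 C; add ThT (30 uM final); after 1 hr ambient, read FP.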
Tau fluor counter – Counterscreen qHTS for Inhibitors of Tau Fibril Formation, Fluorescence Polarization; tau K18 P301L Alexa594 fluorescence, heparin fibrillization; Potency, µM (highest dose often 57.7 µM); AID 1463, 2008; 280,000 tested, 0.93% active; note: nearly all actives have a fitted effect of over 55% in size
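Human K18 P301L tau (15 uM unlabeled plus 0.24 uM Alexa 594-labeled, final) in 100 mM sodium acetate pH 7 was mixed with compound and 20 uM heparin and incubated 6 hr at 37 C.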
ALDH1A1 block – qHTS Assay for Inhibitors of Aldehyde Dehydrogenase 1 (ALDH1A1) | AID 1030, 2008 | Purified ALDH1A1, NADH fluorescence, propionaldehyde substrate | Aldehyde dehydrogenase 1A1 (Homo sapiens), P00352 | Potency, µM (top dose mostly 75.3 µM), hits mostly inhibitors | 220,000 tested, 7.3% active; active = well fitted inhibition curve with a large enough effect, not every such curve was filed as active; inconclusive = small, poorly fitted or top-dose-only effect, or another doubt; inactive = no such curve, though single readings can be large or run the other way
Target sequence (P00352 whole entry, looked up): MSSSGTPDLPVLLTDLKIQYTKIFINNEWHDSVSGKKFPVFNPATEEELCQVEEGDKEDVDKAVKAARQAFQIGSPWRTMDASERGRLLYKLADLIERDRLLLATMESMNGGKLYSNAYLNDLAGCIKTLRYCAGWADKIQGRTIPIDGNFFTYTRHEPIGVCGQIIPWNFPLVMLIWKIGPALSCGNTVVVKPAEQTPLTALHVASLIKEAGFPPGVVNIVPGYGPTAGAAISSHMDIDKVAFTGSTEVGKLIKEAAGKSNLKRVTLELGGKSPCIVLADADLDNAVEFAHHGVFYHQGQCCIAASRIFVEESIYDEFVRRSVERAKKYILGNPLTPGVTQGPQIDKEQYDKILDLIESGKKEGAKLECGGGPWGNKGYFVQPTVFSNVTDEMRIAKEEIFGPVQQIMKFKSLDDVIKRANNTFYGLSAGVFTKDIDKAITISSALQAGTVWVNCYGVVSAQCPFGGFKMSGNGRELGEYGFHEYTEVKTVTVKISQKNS
NPSR antag – qHTS Assay for Antagonists of the Neuropeptide S Receptor: cAMP Signal Transduction. Q6W5P4. CHO-NPSR cells, cAMP TR-FRET, antagonist mode. Potency, µM (series often up to 38.3 µM), actives largely listed as inhibitors. 220,000 tested, 1% active; note: nearly all actives have a fitted effect of over 50% in size
Tau fibril ThT – qHTS for Inhibitors of Tau Fibril Formation, Thioflavin T Binding; 270,000 tested, 2.1% active; Potency, µM (highest dose often 57.4 µM), hits mostly inhibitors; Microtubule-associated protein tau (Homo sapiens), P10636; recombinant tau K18 P301L (four-repeat tau fragment), heparin-induced fibrillization, ThT fluorescence; note: nearly all actives have a fitted effect of over 55% in size
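In this qHTS, human K18 P301L tau is incubated with compound and heparin for 6 hr at 37 C, and Thioflavin T fluorescence then reports fibril load.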
Each line names hits and unclear results; the compound was inactive in the other large screens; ! = a repeat was not active; [ ] = remark or other dose. Only some compounds are listed: those with a hit (about 9.5% of all), similar ones and a draw of the others. Unless noted, calls come from the whole dose curve; as a rule, active = well fitted curve in the direction sought with a large enough effect; inconclusive = small, poorly fitted or top-dose-only effect, or another doubt; inactive = no such curve, though single readings can be large; an effect the other way counts as inactive or inconclusive.

Cn1c(SCC(=O)N2CCN(c3ccccc3)CC2)nnc1-c1ccco1	ALDH1A1 block 13µM
N#CC1(C#N)COC23CCCCC2C1(C#N)C(=N)O3 (stereo not given)	HPGD inh inconclusive, ALDH1A1 block inconclusive
Cc1cccc(N(C)c2nc3ccc(C)cc3n3cnnc23)c1	none (no result: HPGD inh, ALDH1A1 block, NPSR antag)
COc1ccccc1CN(Cc1cc2c(C)ccc(C)c2[nH]c1=O)Cc1nnnn1Cc1ccco1	ALDH1A1 block 14µM, NPSR antag inconclusive
O=C(NN1C(=O)/C(=C/c2ccc(O)c([N+](=O)[O-])c2)SC1=S)c1ccccc1Cl	Tau fluor counter inconclusive, ALDH1A1 block inconclusive, NPSR antag 6.3µM, Tau fibril ThT 4µM (no result: HPGD inh)
CCN(CC)c1ccc(/C=N/NC(=O)c2ccc3nc[nH]c3c2)cc1	Tau fluor counter inconclusive, ALDH1A1 block inconclusive, Tau fibril ThT 2.8µM (no result: HPGD inh)
Cc1cccc(NCc2ccc(O)c3ncccc23)c1	ALDH1A1 block 2.8µM, Tau fibril ThT inconclusive (no result: HPGD inh)
CCOC(=O)CCc1c(C)nc(SCCCn2c(=O)[nH]c3ccccc32)c(C#N)c1C	HPGD inh 16µM, ALDH1A1 block 32µM
COc1ccc(-c2nc(SCC(=O)Nc3ccccc3)c(-c3ccc(F)cc3)[nH]2)cc1OC	Tau fibril FP inconclusive, Tau fluor counter 7.1µM[quencher], Tau fibril ThT inconclusive (no result: HPGD inh, ALDH1A1 block, NPSR antag)
C=CCN1c2ccccc2[C@]23C[C@@H](C(=O)OC)N(S(=O)(=O)c4ccc(Br)cc4)C2=NC(C(=O)OC)=C(C(=O)OC)[C@H]13	none (no result: NPSR antag)
CCN(CC)S(=O)(=O)c1ccc(NC(=O)c2ccc(NS(C)(=O)=O)cc2)cc1	ALDH1A1 block inconclusive
COC(=O)NC(CC(C)=O)c1cccc(F)c1 (stereo not given)	none (no result: HPGD inh, NPSR antag)
CCCCS/C(=C(/C#N)C(N)=O)c1cc2c([nH]1)CCCC2	HPGD inh inconclusive, ALDH1A1 block 14µM, Tau fibril ThT inconclusive
N=C1C(c2ccccc2)=C(O)CN1c1ccc2c(c1)OCO2	none
COc1cccc(Nc2ncc3nc(-c4ccccc4)c(=O)n(C[C@H]4CCCO4)c3n2)c1	none (no result: Tau fibril FP, Tau fluor counter, NPSR antag, Tau fibril ThT)
Cc1cccc2sc(N)nc12	ALDH1A1 block inconclusive (no result: Tau fibril FP, Tau fluor counter, NPSR antag, Tau fibril ThT)
CN(C)/N=N/c1nc[nH]c1C(N)=O	ALDH1A1 block inconclusive (no result: NPSR antag)
COc1ccc(CN2C(=O)c3cccnc3C2Nc2ccc(OC)c(Cl)c2)cc1 (stereo not given)	none
CC1Cn2cc(C(=O)Nc3ccccc3C(F)(F)F)c(=O)c3c(Cl)ccc(c32)O1 (stereo not given)	none (no result: HPGD inh, ALDH1A1 block, NPSR antag)
O=C(Nc1ccc(-c2nnc3n2CCCCC3)cc1)c1cnccn1	HPGD inh 10µM
NC(=O)C1CCN(C2CC(=O)N(c3ccc(F)c(Cl)c3)C2=O)CC1 (stereo not given)	ALDH1A1 block 25µM
COc1ccc(-c2noc(CN(C)C(=O)Nc3ccccc3)n2)cc1	none (no result: HPGD inh)
Cc1ccc(N=N/C(=C\O)C(=O)c2ccc(Cl)cc2)cc1	ALDH1A1 block 13µM, NPSR antag 7.9µM, Tau fibril ThT 28µM (no result: HPGD inh)
COc1cc2c(cc1OC)C(CC#N)=NC(C)(C)C2	ALDH1A1 block 2µM
N=c1c2c(-c3ccccc3)c(-c3ccccc3)n(Cc3ccco3)c2ncn1Cc1ccccc1	ALDH1A1 block inconclusive, NPSR antag 10µM, Tau fibril ThT inconclusive
Cc1ccc(NC(=O)CN2C(=O)COc3ccc(S(=O)(=O)Nc4ccccc4)cc32)c(C)c1	none (no result: HPGD inh, ALDH1A1 block, NPSR antag)
Cn1ccnc1SCC(=O)NC12CC3CC(CC(C3)C1)C2	ALDH1A1 block inconclusive
C#C[C@@]1(O)CC[C@@H]2[C@@H]3CCC4=C(CCC(=O)C4)[C@H]3CC[C@]21C	none (no result: Tau fibril FP, Tau fluor counter, NPSR antag, Tau fibril ThT)
COc1cc(/C=N/n2c(SC)nnc(C(C)(C)C)c2=O)ccc1O	none (no result: HPGD inh)
c1ccc(C2=Nn3c(Cn4nnc5ccccc54)nnc3SC2)cc1	none (no result: HPGD inh, ALDH1A1 block)
C#CCCCO/N=C1/C[C@@H](O)[C@@H](O)[C@@H]2[C@H]3C(=O)N(c4ccc(F)cc4F)C(=O)[C@@H]3CC[C@@H]12	none (no result: HPGD inh, NPSR antag)
COc1ccccc1NC(=O)C/C(C)=N/NC(=O)COc1c(Br)cc(Br)cc1OC	ALDH1A1 block 7.9µM (no result: HPGD inh)
O=Cc1ccc2oc3nc4n(c(=O)c3c(=O)c2c1)CCCS4	HPGD inh inconclusive, ALDH1A1 block 2.5µM
N#CC(=C=[N-])c1nc2ccccc2nc1-[n+]1cccc(NC(=O)c2ccc(F)cc2)c1	Tau fluor counter inconclusive, Tau fibril ThT inconclusive (no result: HPGD inh)
O=C(O)c1ccc(NS(=O)(=O)c2ccc3c(c2)C(=O)c2ccccc2C3=O)cc1	Tau fibril ThT inconclusive (no result: HPGD inh)
Oc1cc2c(cc1C(c1ccc(Br)cc1)N1CCCC1)OCO2 (stereo not given)	Tau fluor counter inconclusive, ALDH1A1 block 2µM, Tau fibril ThT 22µM (no result: HPGD inh)
COCC(=O)Nc1ncc(S(=O)(=O)c2ccc([N+](=O)[O-])cc2)s1	ALDH1A1 block inconclusive (no result: HPGD inh)
COc1cc(OC)cc(C(=O)Nc2ccc(S(=O)(=O)Nc3cc(C)nc(C)n3)cc2)c1	ALDH1A1 block 5µM
COc1ccc(NC(=O)CCCN2C(=O)/C(=C\c3ccco3)SC2=S)cc1	Tau fibril FP inconclusive, Tau fluor counter inconclusive, ALDH1A1 block 25µM, Tau fibril ThT 16µM
O=C(c1cccc(-n2cnnn2)c1)N1CCOCC1	none
COc1ccc(C(=S)N2CCN(c3ccccc3Cl)CC2)cc1OC	none (no result: HPGD inh, ALDH1A1 block, Tau fibril ThT)
COc1cccc(-c2nc(SCC(=O)Nc3ccc4c(c3)OCCO4)c(-c3ccc(C)cc3)[nH]2)c1	Tau fibril FP inconclusive, Tau fluor counter 5.01µM[quencher], Tau fibril ThT inconclusive (no result: HPGD inh, ALDH1A1 block, NPSR antag)
CC(NC(=O)c1ccc2c(c1)sc1nc(-c3ccc(F)cc3)cn12)C12CC3CC(CC(C3)C1)C2 (stereo not given)	none (no result: HPGD inh, ALDH1A1 block, NPSR antag)
CSc1ccccc1NC(=O)c1ccc([N+](=O)[O-])cc1	ALDH1A1 block 14µM, Tau fibril ThT inconclusive (no result: HPGD inh)
Cn1c(SCC(=O)N2CCN(c3ccccc3)CC2)nnc1-c1ccccc1	ALDH1A1 block 7.9µM, NPSR antag inconclusive
CCC(C)n1c(SCc2ccc(F)cc2Cl)nc2ccsc2c1=O (stereo not given)	none (no result: HPGD inh, ALDH1A1 block, NPSR antag)
Nc1ncn([C@@H]2O[C@H](CO)[C@@H](O)[C@H]2O)c(=O)n1	ALDH1A1 block 22µM!
N#CC1=C(SCC(=O)NC2CCCCC2)NC(=O)CC1c1ccco1 (stereo not given)	ALDH1A1 block 11µM

From PubChem BioAssay
